Laboratory results taken from PubChem BioAssay (NCI).
Where “and” joins values, the source holds several entries; their conditions need not be identical. Equal values may be shown once. About 83,000 compounds went through this panel and 20% of them were active in at least one assay; those are over-represented in the sample as a whole.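 Cells were grown in 96-well plates and exposed to the test compound at a single concentration for 48 hours; results are reported as percent growth, with values below 10 considered active.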 Some structures have more than one record in an assay (separate samples or runs), and their calls can disagree. Calls of active or inactive are those of the source.

Legend:
Experiment in all cases: NCI-60 one-dose screen, 48 h (100 = growth as untreated, 0 = no growth, -100 = all killed)
HCT-15 colon = settings: 10 µM
HT29 colon = settings: 10 µM
SNB-75 CNS = settings: 10 µM
U251 CNS = settings: 10 µM
PC-3 prostate = settings: 10 µM
SK-MEL-5 melanoma = settings: 10 µM
UACC-62 melanoma = system: UACC-62 melanoma
LOX IMVI melanoma = settings: 10 µM
SK-MEL-28 melanoma = settings: 10 µM
SK-MEL-2 melanoma = settings: 10 µM
Method: Growth inhibition of the SK-MEL-2 human tumor cell line is measured as a screen for anti-cancer activity. Cells are grown in 96 well plates and exposed to the test compound for 48 hours. Compounds are tested at a single concentration, which is 10^-5 M for most compounds. The reported endpoint is percent growth (GI% or GIPRCNT), where numbers from 0 - 100% represent growth inhibition, and numbers from -100% - 0 represent cell death. For example, a value of 40 represents 60% growth inhibition. A value of 0 means no net growth occurred over the course of the experiment. A value of -40 indicates 40% of cells at the beginning of the experiment died by the end of the experiment. A value of -100 means all cells are dead at the end of the experiment.
NCI-60 Human Tumor Cell Lines Screen was performed using the standard one-dose NCI protocol, which is described in more detail at https://dtp.cancer.gov/discovery_development/nci-60/default.htm.
Compounds with GIPRCNT values below 10 were considered active. Activity score was based on GIPRCNT using the following formula: […]
Score is 0 for GIPRCNT values of 100 or above, 50 for GIPRCNT values of 0, and 100 for GIPRCNT values of -100.

EKVX NSCLC = settings: 10 µM
SN12C renal = settings: 10 µM
TK-10 renal = system: TK-10 renal
ACHN renal = settings: 10 µM
CAKI-1 renal = settings: 10 µM
A498 renal = settings: 10 µM
CCRF-CEM leukemia = settings: 10 µM
MOLT-4 leukemia = settings: 10 µM
SNB-19 CNS = settings: 10 µM
UO-31 renal = settings: 10 µM

Measured: growth

C#CCN(Cc1ccc2nc(N)[nH]c(=O)c2c1)c1ccc(C(=O)NC(CCC(=O)O)C(=O)O)cc1 (centres undefined)
inactive: HCT-15 colon 65.5% | HT29 colon 62.5% | SNB-75 CNS 86.5% | U251 CNS 89.2% | PC-3 prostate 64.6% | SK-MEL-5 melanoma 100% | UACC-62 melanoma; 10 µM 81.6% | LOX IMVI melanoma 16% | SK-MEL-28 melanoma 95.2% | SK-MEL-2 melanoma 143% | EKVX NSCLC 55.6% | SN12C renal 48.9% | TK-10 renal; 10 µM 78.5% | ACHN renal 30.1% | CAKI-1 renal 33.2% | A498 renal 110% | CCRF-CEM leukemia 22.5% | MOLT-4 leukemia 39.1%

Cc1ccc(Sc2ccccc2N)cc1
inactive: HCT-15 colon 21.2% | HT29 colon 26.1% | SNB-75 CNS 122% | SNB-19 CNS 95.6% | U251 CNS 84.3% | PC-3 prostate 74.4% | SK-MEL-5 melanoma 91.8% | UACC-62 melanoma; 10 µM 90.2% | LOX IMVI melanoma 76.1% | SK-MEL-28 melanoma 118% | SK-MEL-2 melanoma 15.9% | EKVX NSCLC 121% | SN12C renal 89% | UO-31 renal 81.5% | TK-10 renal; 10 µM 98% | CAKI-1 renal 62.5% | A498 renal 118% | CCRF-CEM leukemia 88.2% | MOLT-4 leukemia 81.2%
active: ACHN renal -20%

C=C1C(=O)OC2CC1C(OC(C)=O)C/C(C)=C/CC/C(C)=C\CCC2(C)O (centres undefined)
active: HCT-15 colon -80.1% | HT29 colon -45.1% | UACC-62 melanoma; 100 µM -94.6% | LOX IMVI melanoma 6.22% | UO-31 renal -39.8% | TK-10 renal; 10 µM -11.8% | TK-10 renal; 100 µM -98.1% | ACHN renal -5.85% | CCRF-CEM leukemia -17.1% | MOLT-4 leukemia -14.4%
inactive: SNB-75 CNS 19.8% | SNB-19 CNS 51.6% | U251 CNS 33.3% | PC-3 prostate 18.3% | SK-MEL-5 melanoma 55.8% | UACC-62 melanoma; 10 µM 44.5% | SK-MEL-2 melanoma 41.5% | EKVX NSCLC 59.3% | SN12C renal 40.6% | CAKI-1 renal 16% | A498 renal 87.3%

COc1ccc(C(=O)C(CN(C)C)CN(C)C)cc1
inactive: HCT-15 colon 46.6% | SNB-75 CNS 76.4% | SNB-19 CNS 103% | U251 CNS 102% | PC-3 prostate 89.6% | SK-MEL-5 melanoma 101% | UACC-62 melanoma; 10 µM 73.4% | LOX IMVI melanoma 82.4% | SK-MEL-28 melanoma 83.1% | SK-MEL-2 melanoma 149% | SN12C renal 98.9% | UO-31 renal 17% | TK-10 renal; 10 µM 15.7% | A498 renal 99% | CCRF-CEM leukemia 36.3%
active: HT29 colon -77.3% | EKVX NSCLC -17% | ACHN renal -85.5% | CAKI-1 renal -84.8% | MOLT-4 leukemia -32%

COc1cc([C@@H]2c3cc4c(cc3[C@@H](Nc3ccc(NC(=O)c5cc([N+](=O)[O-])cn5C)cc3)[C@H]3COC(=O)[C@H]23)OCO4)cc(OC)c1O
active: UACC-62 melanoma; 100 µM -35.1% | TK-10 renal; 100 µM -28.8%

CN(C)CCOC1(Cc2ccc(Cl)cc2Cl)CCC(C(C)(C)C)CC1 (centres undefined)
15.5% (inactive) and -25.9% (active): SNB-19 CNS
inactive: SNB-75 CNS 47.1% and 44.2% | PC-3 prostate 40.8% and 35.7% | SK-MEL-2 melanoma 94.8% and 54.6% | EKVX NSCLC 48.2% and 54.6% | UO-31 renal 29.3% and 30.2% | TK-10 renal; 10 µM 60.4% and 61.9% | CAKI-1 renal 36.2% and 22.1% | A498 renal 63.9% and 63.3%
active: HCT-15 colon -11.2% and -80.3% | HT29 colon -37.7% and -58.6% | U251 CNS -95.2% and -100% | UACC-62 melanoma; 10 µM -26% and -56.2% | LOX IMVI melanoma -100% | SK-MEL-28 melanoma -58.7% and -50% | CCRF-CEM leukemia 4.16% and -9.84% | MOLT-4 leukemia -14.2% and -16.7%
18.8% (inactive) and -12.6% (active): SN12C renal
10.2% (inactive) and -63.9% (active): SK-MEL-5 melanoma
48.7% (inactive) and -4.79% (active): ACHN renal

O=[N+]([O-])c1cc[n+]([O-])cc1
inactive: HCT-15 colon 112% | HT29 colon 105% | SNB-19 CNS 88.5% | U251 CNS 111% | PC-3 prostate 101% | SK-MEL-5 melanoma 95% | UACC-62 melanoma; 10 µM 91.1% | LOX IMVI melanoma 96.3% | SK-MEL-28 melanoma 115% | SK-MEL-2 melanoma 110% | EKVX NSCLC 110% | SN12C renal 92.8% | UO-31 renal 93.6% | TK-10 renal; 10 µM 110% | ACHN renal 114% | CAKI-1 renal 106% | A498 renal 93.8% | CCRF-CEM leukemia 121% | MOLT-4 leukemia 69.3%

Cc1cc(N(CCOS(C)(=O)=O)CCOS(C)(=O)=O)ccc1C=Nc1ccc(-c2nc(Cc3ccccc3)sc2C)cc1
active: SNB-75 CNS -1.26% | ACHN renal -23.2% | CAKI-1 renal -32% | A498 renal -48.7%
inactive: HCT-15 colon 55% | HT29 colon 46.2% | SNB-19 CNS 39.5% | U251 CNS 43.2% | PC-3 prostate 55% | SK-MEL-5 melanoma 45.2% | UACC-62 melanoma; 10 µM 37.8% | LOX IMVI melanoma 34.9% | SK-MEL-2 melanoma 86.3% | EKVX NSCLC 11.1% | SN12C renal 52.3% | UO-31 renal 22.2% | TK-10 renal; 10 µM 14.2% | CCRF-CEM leukemia 23.4% | MOLT-4 leukemia 14.2%

CC1=CC(=C(c2ccc(N)cc2)c2ccc(N)cc2)C=CC1=N
6.75% (active) and 10.4% (inactive): HT29 colon
inactive: HCT-15 colon 53.9% and 73.4% | SNB-19 CNS 17.9% and 21.6% | U251 CNS 17.4% and 10.6% | SK-MEL-28 melanoma 28.8% and 45.9% | EKVX NSCLC 15.5% and 46.2% | UO-31 renal 32% and 85.8% | TK-10 renal; 10 µM 38.2% and 15.3% | ACHN renal 28.9% and 58.6% | CAKI-1 renal 65.5% | CCRF-CEM leukemia 19.3% and 35.8% | MOLT-4 leukemia 10.4% and 51.9%
-7.24% (active) and 57.3% (inactive): A498 renal
-27.7% (active) and 41.7% (inactive): SK-MEL-2 melanoma
-1.98% (active) and 23.7% (inactive): SNB-75 CNS
-20.2% (active) and 22.6% (inactive): UACC-62 melanoma; 10 µM
9.47% (active) and 18.5% (inactive): PC-3 prostate
7.6% (active) and 22.4% (inactive): LOX IMVI melanoma
10.3% (inactive) and 6.77% (active): SN12C renal
active: SK-MEL-5 melanoma -37.3% and -25.8%
